This note sets out measurements from PubChem BioAssay (NCATS).

The nature of assay [1]: Cell Viability - N2a (AID 540).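 Further: cells exposed to compound for 40 h at 37 °C; nearly all actives have a fitted effect of over 45% in size.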 Further: potency means the concentration at half of the fitted maximal effect.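 On activity change, negative = cytotoxicity: plate controls were DMSO alone for no effect and tamoxifen control for full effect.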 Particulars: N2a mouse neuroblastoma cell viability; activity change, negative = cytotoxicity: at 92.2 µM (top of the series). In short, it runs like this:
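First, 1500 N2a cells per well incubate 5 hr at 37 °C; next, compounds are added and incubated 40 hr at 37 °C; finally CellTiter-Glo is added and luminescence read after 20 min, with AC50 derived by Hill modeling.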

Assay [2] in a line: Cell Viability - NIH 3T3 (AID 541).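 Further: cells exposed to compound for 40 hours; plate controls were DMSO alone for no effect and tamoxifen positive control for full effect; nearly all actives have a fitted effect of over 25% in size.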 Particulars: NIH 3T3 cell viability, qHTS; activity change, negative = cytotoxicity: at 92.2 µM (top of the series). The essentials:
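AC50 values reflect concentration-dependent loss of intracellular ATP in NIH 3T3 cells after 40 hr treatment in complete culture medium, quantified by luciferase-based luminescence.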
In general terms: qHTS replaces the single test concentration by a dilution series.

Assay [3] in a line: Cell Viability - H-4-II-E (AID 543).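 Further: cells exposed to compound for 40 hours; nearly all actives have a fitted effect of over 35% in size.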 Further: potency means the concentration at half of the fitted maximal effect. The essentials:
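Here, cytotoxicity is measured in the rat hepatoma line H-4-II-E as loss of intracellular ATP after 40 hr compound treatment, detected by luciferase luminescence.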

The nature of assay [4]: Cell Viability - Renal Proximal Tubule (AID 545).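 Further: cells exposed to compound for 40 hours; nearly all actives have a fitted effect of over 40% in size.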 Further: potency means the concentration at half of the fitted maximal effect. Particulars: renal proximal tubule cells viability; activity change, negative = cytotoxicity: at 91.7 µM (top of the series) unless noted. In short, it runs like this:
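Rat kidney proximal tubule cells, freshly isolated; 1000 cells/well, 5 hr settle, compound 40 hr 37 °C. CellTiter-Glo 20 min RT, luminescence read. AC50 by standard Hill fit.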

Assay [5] is described as follows: Cell Viability - Mesenchymal (AID 546).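 Further: cells exposed to compound for 40 hours before reading.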 Further: potency means the concentration at half of the fitted maximal effect. Particulars: mesenchymal cells viability, qHTS; activity change, negative = cytotoxicity: at 91.7 µM (top of the series). In short, it runs like this: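 Normal human renal glomerulus-derived kidney mesenchymal cells, 1000 per well in complete medium, were treated with compounds for 40 hr at 37 °C. Viability was read as intracellular ATP by CellTiter-Glo luminescence; AC50 values came from Hill-equation fits of qHTS concentration-response data.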

Assay [6] is described as follows: Cellular Toxicity (caspase-3) HUV-EC-C (AID 656). The essentials:
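Luminescent caspase-3/7 activation (aminoluciferin substrate cleavage) in HUV-EC-C cells after 16 hr compound exposure, 37°C. Signal normalized to DMSO basal and 100 uM tamoxifen as 100%; AC50 from concentration-response fitted with the Hill equation.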

Assay [7] can be described thus: Cellular Toxicity (caspase-3) BJ (AID 658).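 Further: cells exposed to compound for 16 hours; 0% = DMSO basal and 100% = 10 µM staurosporine.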 In short, it runs like this:
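Luminescent aminoluciferin-substrate cleavage reports caspase 3/7 activity in normal human BJ fibroblasts after 16 hr compound exposure at 37 °C. Normalized to DMSO (basal) and 10 uM staurosporine (100%); AC50 from Hill fit of concentration-response.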

Assay [8] in a line: Cellular Toxicity (caspase-3) MRC-5 (AID 659).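 Further: cells exposed to compound for 16 h at 37 °C; 0% = DMSO basal and 100% = 10 µM staurosporine.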 The essentials:
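Luminescence from caspase-cleaved aminoluciferin substrate (Caspase-Glo 3/7, 1 hr RT) reports caspase 3/7 activity in MRC-5 lung fibroblasts after 16 hr compound exposure. Normalized to DMSO basal and 10 uM staurosporine as 100%; AC50 from Hill fits.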

A short description of assay [9]: Cellular Toxicity (caspase-3) Mesangial (AID 660).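 Further: combined caspase 3 and 7 activity read by Caspase-Glo luminescence; cells exposed to compound for 16 h before the caspase read.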 Particulars: Potency: caspase-3 activation. In short, it runs like this: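 Concentration-response qHTS: compound-induced rise in caspase 3/7 luminescence in human mesangial cells after 16 h, normalized to DMSO and 100 uM tamoxifen controls.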
The nature of assay [10]: Cellular Toxicity (caspase-3) Hek293 (AID 664).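 Further: cells exposed to compound for 16 h at 37 °C before readout.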 The settings on record: HEK293 caspase-3 activation, DMSO = 0%, 100 µM tamoxifen = 100%; at 92.2 µM (top of the series). The essentials: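 Activation of caspase-3/7 is measured as increased luminescence from cleaved peptide-aminoluciferin substrate in HEK293 cells treated 16 hours at 37 °C. AC50 values come from Hill-equation fits of concentration-response data.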

The nature of assay [11]: Cellular Toxicity (caspase-3) N2a (AID 665).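 Further: compound exposure lasted 16 h at 37 °C before readout.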 In short, it runs like this: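 Plated mouse neuroblastoma N2a cells received titrated compounds for 16 h in complete medium. Caspase activity was then detected with a peptide-aminoluciferin luminescent reagent.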
The nature of assay [12]: Cell Viability - LYMP1-003 - Assay at 24 hr (AID 963). Further: potency means the concentration at half of the fitted maximal effect. In short, it runs like this: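 Acute toxicity in LYMP1-003 lymphoblastoid cells: 24 hr compound treatment at 37 C, ATP measured with CellTiter-Glo after 30 min at room temperature. AC50 derived by fitting the Hill equation to qHTS titrations.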
Assay [13] in a line: Cell Viability - LYMP2-003 (AID 965).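 Further: cells exposed to compounds for 24 h before reading; nearly all actives have a fitted effect of over 50% in size.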 Further: potency means the concentration at half of the fitted maximal effect.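 On activity change, negative = cytotoxicity: 0% = DMSO only and full effect = 92 µM tetraoctylammonium bromide.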 In short, it runs like this:
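CellTiter-Glo luminescence (cellular ATP) after 24 h compound exposure at 37 C in complete medium; 2500 cells/well, 5 h settling beforehand. Concentration-response fitted to standard Hill equation for AC50. Tetraoctylammonium bromide served as positive control.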

Assay [14] can be described thus: Cell Viability - LYMP2-015 (AID 971). Further: nearly all actives have a fitted effect of over 55% in size. Further: potency means the concentration at half of the fitted maximal effect. In short, it runs like this: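 Acute toxicity was scored as a concentration-dependent drop in intracellular ATP in lymphoblastoid cells after 24 hr compound exposure in complete medium. Detection used CellTiter-Glo luciferase luminescence.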
Assay [15] can be described thus: Cell Viability - LYMP2-019 (AID 973). Further: nearly all actives have a fitted effect of over 55% in size. Further: potency means the concentration at half of the fitted maximal effect.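 On activity change, negative = cytotoxicity: 0% = DMSO alone and full effect = 92 µM tetraoctylammonium bromide.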 In short, it runs like this:
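Cells plated at 2500/well and allowed 5 hr at 37 C before compound addition. After 24 hr incubation, CellTiter-Glo reagent was added, plates sat 30 min at room temperature, and luminescence was recorded.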

A short description of assay [16]: Cell Viability - LYMP2-016 (AID 984).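 Further: cells exposed to compound for 24 hours at 37 °C; nearly all actives have a fitted effect of over 55% in size.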 Further: potency means the concentration at half of the fitted maximal effect. On activity change, negative = cytotoxicity: on the % scale 0 is the no-effect control and ±100 the full control effect. The essentials: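 qHTS, 1536-well: 2500 LYMP2-016 cells/well, 5 hr 37 C, compound added, 24 hr 37 C, CellTiter-Glo 30 min RT, luminescence. Tetraoctylammonium bromide positive control. AC50 via Hill fit.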
The nature of assay [17]: Cell Viability - LYMP2-018 (AID 985).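 Further: compound exposure lasted 24 hr at 37 °C; nearly all actives have a fitted effect of over 50% in size.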 Further: potency means the concentration at half of the fitted maximal effect.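 On activity change, negative = cytotoxicity: plate controls were DMSO only for no effect and tetraoctylammonium bromide at 92 µM for full effect.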 In short, it runs like this: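 Acute cytotoxicity is scored as a concentration-dependent drop in intracellular ATP after 24 hr exposure of the lymphoblastoid line in complete culture medium, measured by luciferase luminescence. Potency is expressed as AC50 from Hill modelling.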
Assay [18] is described as follows: Cell Viability - Hek293 (AID 427;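 active means compounds whose dose-response curve shows a full or clear partial loss of cell viability, called from curve shape rather than a numeric limit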;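 further: potency means the concentration at half of the fitted maximal effect; cells exposed to compound for 40 hours at 37 °C before reading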). Particulars: qHTS. The essentials:
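Luminescent ATP content (CellTiter-Glo, 20 min at room temperature) was measured after a 40 hr, 37 °C compound exposure of HEK293 cells. AC50 values came from Hill-equation fits of qHTS concentration-response data normalized to DMSO and 100 uM tamoxifen.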

Assay [19] is described as follows: Cellular Toxicity (caspase-3) NIH 3T3 (AID 666).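 Further: caspase signal read after 16 h compound exposure; 0% = DMSO basal and 100% = 100 µM tamoxifen stimulation.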 In short, it runs like this:
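Concentration-response qHTS in NIH 3T3 mouse fibroblasts scores caspase-3/7 activation as rising luminescence after 16 hr compound exposure. Signals are scaled between DMSO-only and 100 uM tamoxifen.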

The target in assay [20] is Tumor necrosis factor (Homo sapiens) (UniProt P01375). Kind of assay: qHTS assay to identify small molecules that stimulate Tumor Necrosis Factor-alpha (TNF-alpha) secretion (AID 651757; active means well fitted curve in the direction sought with a large enough effect in the signal ratio; the % refers to the signal ratio; further: 0% is about no effect). In short, it runs like this: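 Secreted TNF-alpha from compound-treated THP-1 cells (17 hrs, 37 C) was quantified with a homogeneous time-resolved fluorescence antibody assay.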
Chain of Tumor necrosis factor (Homo sapiens) (P01375 whole entry, looked up): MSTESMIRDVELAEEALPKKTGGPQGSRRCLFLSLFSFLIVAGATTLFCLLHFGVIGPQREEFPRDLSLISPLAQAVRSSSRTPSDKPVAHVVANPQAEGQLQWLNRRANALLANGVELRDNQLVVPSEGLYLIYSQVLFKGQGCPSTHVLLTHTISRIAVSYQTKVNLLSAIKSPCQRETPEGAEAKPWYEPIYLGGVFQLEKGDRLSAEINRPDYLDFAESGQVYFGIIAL

Each structure is given as a SMILES string. Values joined by “and” are separate entries in the source; they are usually repeats but may differ in a detail not shown here. Equal values may be shown once. Values without a mark were called inactive. Inconclusive results are not listed. Active and inactive are the calls of the source. Unless noted, the call rests on the fitted dose curve; in most records, active means well fitted curve in the direction sought with a large enough effect; inconclusive means small, poorly fitted or top-dose-only effect, or another doubt; inactive means no such curve, though single readings can be large; an effect the other way counts as inactive or inconclusive.

Regarding `CC(C)CC(C)Nc1ccc(Nc2ccccc2)cc1` (stereo not drawn), the activity change, negative = cytotoxicity was -118% (active) in assay [1], -113% (active) in [2] and -106% (active) in [4]. In addition, the Potency in assay [3] was 50.1 µM (active); in assay [12], 50.1 µM (active); in [13], 39.8 µM (active); in assay [14], 39.8 µM (active); in assay [15], 39.8 µM (active); in assay [16], 50.1 µM (active). For the same compound, the Potency in [17] was 31.6 µM (active). For the same compound, the Potency entry in assay [5] and in [9] was “inactive” in each case. The compound was classed as inactive in assay [6], in assay [7], in assay [8] and in assay [11]. The caspase-3 activation in assay [10] was 12.2%.
Turning to `O=C1C2(Cl)C3(Cl)C4(Cl)C(Cl)(Cl)C5(Cl)C3(Cl)C1(Cl)C5(Cl)C24Cl` (stereo not drawn), the Potency in [18] is 30.2 µM (active) and 47.2 µM (active); in assay [1] it was 31.6 µM (active) and 39.8 µM (active); in [3], 31.6 µM (active) and 50.1 µM (active); in assay [4] it was 31.6 µM (active); in assay [5], 31.6 µM (active); in assay [12] it was 31.6 µM (active) and 50.1 µM (active). Further, the Potency in assay [13] is 39.8 µM (active); in [15] it was 50.1 µM (active); in assay [17], 50.1 µM (active). For the same compound, the activity change, negative = cytotoxicity in [2] was -136% (active) and -122% (active); in [4], -88.2% (active); in [5], -92.3% (active). The call in [6], in [8], in assay [11] and in assay [19] was inactive. The caspase-3 activation in assay [10] is 112% (active) and 177% (active). Also, the Potency result in assay [20] was “inactive”.
As for `O=C(O)C1C(C(=O)O)C2(Cl)C(Cl)=C(Cl)C1(Cl)C2(Cl)Cl` (stereo not drawn), in assay [18], the Potency was over 92 µM. In addition, in [1], the activity change, negative = cytotoxicity is 14.3%. The Potency result in assay [2], in [3], in [4], in assay [5], in [9] and in assay [12] was “inactive” each time. Also, the Potency result in [13], in [14], in assay [15], in [16], in assay [17] and in assay [20] was “inactive” each time. The compound was called inactive in assay [6], in assay [7], in assay [8], in [11] and in [19]. For the same compound, in assay [10], the caspase-3 activation is 1.7%.
In the case of `N#CC(Cl)Cl`, the Potency was over 92 µM in [18]; 12.6 µM (active) in [14]; 15.8 µM (active) in assay [15]; 25.1 µM (active) in [16]; 12.6 µM (active) in [17]. Also, the activity change, negative = cytotoxicity in assay [1] was 13.8%. Besides, the Potency entry in assay [2], in assay [3], in [4], in [5], in assay [9] and in assay [12] was “inactive” each time. The Potency entry in assay [13] and in assay [20] was “inactive” each time. Further, the outcome in assay [6], in assay [11] and in assay [19] was inactive. Also, the caspase-3 activation in assay [10] is 72.2% (active).
`ClC1=C(Cl)C2(Cl)C3C(Cl)C(Cl)CC3C1(Cl)C2(Cl)Cl` (stereo not drawn): in [18], the Potency was 72.7 µM (active). Besides, the activity change, negative = cytotoxicity in assay [1] was -82.9% (active). Moreover, the Potency result in [2], in assay [5], in assay [9], in [12], in assay [14] and in assay [15] was “inactive” throughout. Further, the Potency result in [16], in assay [17] and in [20] was “inactive” throughout. For the same compound, the outcome in assay [7], in assay [8] and in assay [19] was inactive. In addition, in assay [10], the caspase-3 activation was 204% (active).
